DAX1 inh-1 = inhibitors of DAX1 repression of SF-1 activated StAR promoter. HEK293T StAR-luciferase reporter, SF-1/DAX-1 repression relief. inhibition, % at 6.8 µM. actives 1.1% (n = 370,000);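 active means inhibition above the mean over all tested compounds plus 3 SD, cut at about 3.6% in these data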;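 further: 0% = DAX-1 cells with DMSO and 100% = cells lacking DAX-1 with DMSO; higher inhibition means more luminescence from relief of DAX-1 repression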
ssDAF-12 act = activators of S. stercoralis DAF-12 nuclear receptor; activation, % at 6.8 µM; HEK293 ssDAF-12/GRIP1 lit1-tk-luc reporter, luminescence; % of 3 µM dafachronic acid response; actives 1% (n = 370,000); AID 652126;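 active means activation above the mean over all tested compounds plus 3 SD, cut at about 0.9% in these data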;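 further: 0% = DMSO-only wells and 100% = 3 µM delta7-dafachronic acid wells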
DAX1 inh-2 = inhibitors of human orphan nuclear receptor DAX1 (NR0B1); actives 0.99% (n = 340,000); inhibition, % at 6.75 µM; HEK293 Gal4-DAX1 luciferase reporter, luminescence; P51843;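 active means inhibition above the mean over all tested compounds plus 3 SD, cut at about 4.2% in these data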;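 further: 0% = DAX1-transfected cells with DMSO and 100% = empty-vector control cells with DMSO; inhibition shows as a rise in luminescence from relieved DAX1 repression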
AHR act = activates the human aryl hydrocarbon receptor. AHR-responsive luciferase reporter cells, luminescence. P35869. AID 2796. activation, % at 5 µM. actives 2.5% (n = 320,000); in the data active means activation above about 47%;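 further: 0% = vehicle wells and 100% = reference agonist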
Target sequence (P35869 whole entry, looked up): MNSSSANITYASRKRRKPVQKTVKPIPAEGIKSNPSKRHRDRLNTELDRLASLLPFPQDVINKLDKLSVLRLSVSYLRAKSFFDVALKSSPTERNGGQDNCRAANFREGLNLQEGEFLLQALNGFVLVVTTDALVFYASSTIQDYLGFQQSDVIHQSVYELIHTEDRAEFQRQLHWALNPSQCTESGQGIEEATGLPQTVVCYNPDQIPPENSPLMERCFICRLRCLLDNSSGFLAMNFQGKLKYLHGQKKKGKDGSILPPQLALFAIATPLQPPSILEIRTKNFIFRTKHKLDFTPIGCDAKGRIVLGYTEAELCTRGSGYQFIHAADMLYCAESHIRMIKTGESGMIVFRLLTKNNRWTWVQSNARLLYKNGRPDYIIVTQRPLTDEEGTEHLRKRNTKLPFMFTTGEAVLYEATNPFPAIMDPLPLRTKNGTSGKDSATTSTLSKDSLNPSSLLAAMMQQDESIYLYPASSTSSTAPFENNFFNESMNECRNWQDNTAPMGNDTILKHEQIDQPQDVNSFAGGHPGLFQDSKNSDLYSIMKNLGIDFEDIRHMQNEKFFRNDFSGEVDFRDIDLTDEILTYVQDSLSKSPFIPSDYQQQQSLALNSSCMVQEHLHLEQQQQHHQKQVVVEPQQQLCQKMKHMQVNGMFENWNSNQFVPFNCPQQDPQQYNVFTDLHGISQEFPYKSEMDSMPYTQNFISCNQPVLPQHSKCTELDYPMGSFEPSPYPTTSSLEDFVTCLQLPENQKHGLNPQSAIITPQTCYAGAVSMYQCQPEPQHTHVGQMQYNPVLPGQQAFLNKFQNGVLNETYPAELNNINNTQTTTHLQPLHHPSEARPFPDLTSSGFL
hcDAF-12 act = activates DAF-12 receptor from parasite H. contortus; HEK293 hcDAF-12 lit1-tk-luc reporter, luminescence; 0% DMSO, 100% Δ7-dafachronic acid; actives 1.4% (n = 370,000); activation, % at 6.8 µM; AID 652067;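 active means activation above the mean of all tested compounds plus 3 SD, cut at about 5.5% in these data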;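 further: 100% = response to 3 µM Δ7-dafachronic acid high control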
hgDAF-12 ag = agonists of H. glycines DAF-12 nuclear receptor; AID 687014; activation, % at 6.8 µM; actives 1.8% (n = 370,000); HEK293 GAL4-hgDAF12 UAS-luciferase reporter, agonist luminescence; normalized to butyrate control;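 active means activation above a cutoff set at the mean of all screened compounds plus 3 SD, cut at about 10% in these data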;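 further: 0% = DMSO wells and 100% = sodium butyrate wells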
LXR ag = activates human LXR-beta, counter-screen for hcDAF-12 agonists; shares compounds with hcDAF-12 act; HEK293 Gal4-LXR tk-luc reporter, luminescence, 24 h; normalized: DMSO 0%, positive control 100%; activation, % at 6.8 µM; 3,400 tested, under 10 active; AID 743027;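 active means mean percent activation of the reporter above a cutoff set as the average over tested compounds plus their standard deviation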
hcDAF12 ag = hcDAF-12 agonism, confirmation assay. actives 61% (n = 3,400). HEK293 hcDAF-12 lit1-tk-luc reporter, luminescence; % of Δ7-dafachronic acid response. shares compounds with hcDAF-12 act. AID 743032. activation, % at 6.8 µM;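 active means mean activation across triplicate tests above the threshold derived from the earlier primary screen, cut at about 5.5% in these data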;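 further: 0% = DMSO only wells and 100% = 3 µM Δ7-dafachronic acid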
* = called active by the depositor. An excerpt weighted towards active compounds, which were near 5.7% of everything screened.

For O=S(=O)(c1ccc(C(F)(F)F)cc1)N1CCCc2nc(-c3ccc(F)cc3)ccc21 the results were DAX1 inh-1 0.2, ssDAF-12 act -0.9, hcDAF-12 act 2.7 and hgDAF-12 ag 3.6.
Cc1ccc(C(=O)NC(=S)Nc2cc(-c3nc4ccccc4s3)ccc2C)cc1 was read as DAX1 inh-1 2.1, ssDAF-12 act 1.4*, DAX1 inh-2 3.3, AHR act -1.3, hcDAF-12 act 7.2*, hgDAF-12 ag 12.3*, LXR ag 0.7 and hcDAF12 ag 6.0*.
COc1ccc(-c2cc(-c3ccccc3)no2)cc1 was read as DAX1 inh-1 4.0*, ssDAF-12 act 0.9*, DAX1 inh-2 -0.5, AHR act -0.3, hcDAF-12 act 10.6*, hgDAF-12 ag 11.4*, LXR ag 2.0 and hcDAF12 ag 10.8*.
Screening CN[C@H]1C[C@H]2c3[nH]c4cccc(-c5cccc(C)c5)c4c3CCN2C(=O)[C@H]1[C@H](C)O returned DAX1 inh-1 0.2, ssDAF-12 act -1.7, hcDAF-12 act -1.4 and hgDAF-12 ag 1.0.
Screening Cc1nn(-c2ccccc2)c(N)c1N=Nc1cccc(S(=O)(=O)N2CCOCC2)c1 returned DAX1 inh-1 -0.8, ssDAF-12 act -2.1, DAX1 inh-2 -0.6, AHR act 14.4, hcDAF-12 act -2.6 and hgDAF-12 ag -2.8.
Screening COc1ccc(-c2nnc3c4ccccc4c(C)nn23)cc1 returned DAX1 inh-1 1.1, ssDAF-12 act 0.5, DAX1 inh-2 2.0, AHR act 19.6, hcDAF-12 act 6.7*, hgDAF-12 ag 6.9, LXR ag 0.3 and hcDAF12 ag 5.7*.
For O=C(NCCc1ccc(C(F)(F)F)cc1)c1ccc(Cl)nc1 the results were DAX1 inh-1 -0.5, ssDAF-12 act -1.5, DAX1 inh-2 -0.8, AHR act -4.8, hcDAF-12 act -1.6 and hgDAF-12 ag -2.2.
`CC(C)(C)c1ccc(C(=O)NCC(=O)OCC(=O)N2CCN(S(=O)(=O)c3ccc(Cl)cc3)CC2)cc1` gave DAX1 inh-1 2.4, ssDAF-12 act -0.3, DAX1 inh-2 0.6, AHR act 1.2, hcDAF-12 act 14.6*, hgDAF-12 ag 3.5, LXR ag 0.2 and hcDAF12 ag 3.0.
For Cc1ccc(NC(=O)c2sc3nc(C)cc(C)c3c2N)cc1 the results were DAX1 inh-1 2.4, ssDAF-12 act -0.2, DAX1 inh-2 4.2, AHR act 27.4, hcDAF-12 act 7.8*, hgDAF-12 ag 12.4*, LXR ag 1.8 and hcDAF12 ag 9.3*.
Screening CCOc1ccc(Cl)cc1S(=O)(=O)N1CCC(C(=O)NCc2cccnc2)CC1 returned DAX1 inh-1 -0.3, ssDAF-12 act -0.6, DAX1 inh-2 -0.6, AHR act -0.4, hcDAF-12 act -0.8 and hgDAF-12 ag 2.0.
For Cc1ccc(C(=O)NNC(=O)c2csc(N3CCOCC3)n2)s1 the results were DAX1 inh-1 0.5, ssDAF-12 act -1.1, DAX1 inh-2 0.5, AHR act 1.1, hcDAF-12 act -1.2 and hgDAF-12 ag 2.9.
Screening CCN1C(=O)[C@H]2[C@H]3CN=C(SCc4ccc(OC)cc4)N3[C@@](CC)(C(=O)OC)[C@H]2C1=O returned DAX1 inh-1 -0.5, ssDAF-12 act -1.0, DAX1 inh-2 0.0, hcDAF-12 act -1.4 and hgDAF-12 ag 4.0.
For O=C(O)c1ccc2c(=O)n3c(nc2c1)/C(=C/c1ccc(C(F)(F)F)cc1)CC3 the results were DAX1 inh-1 0.1, ssDAF-12 act -1.3, DAX1 inh-2 -1.2, AHR act 0.4, hcDAF-12 act 7.0*, hgDAF-12 ag 0.6, LXR ag -0.4 and hcDAF12 ag 1.2.
For CCNC(=O)C1(C)CCN(C(=O)c2ccc3snnc3c2)C1 (stereo not drawn) the results were DAX1 inh-1 0.4, ssDAF-12 act -0.9, hcDAF-12 act 1.2 and hgDAF-12 ag 3.3.
For COc1ccc(CCNc2nc3ccccc3n3nnnc23)cc1OC the results were DAX1 inh-1 -0.6, ssDAF-12 act -0.2, DAX1 inh-2 3.7, AHR act 53.6*, hcDAF-12 act 7.7*, hgDAF-12 ag 6.5, LXR ag 0.0 and hcDAF12 ag 1.9.
CCOc1ccc(-n2ccc(=O)c(C(=O)O)n2)cc1 was read as DAX1 inh-1 -0.1, ssDAF-12 act -1.0, DAX1 inh-2 -0.9, AHR act 0.5, hcDAF-12 act -0.7 and hgDAF-12 ag 1.3.
Screening COc1ccc(Nc2nccc3c2ncn3C)cc1 returned DAX1 inh-1 3.5, ssDAF-12 act 0.3, DAX1 inh-2 1.0, AHR act -4.3, hcDAF-12 act 6.6*, hgDAF-12 ag 11.4*, LXR ag 1.5 and hcDAF12 ag 5.4.
For COC(=O)c1ccccc1NC(=S)NC(=O)c1ccc(C)cc1 the results were DAX1 inh-1 0.6, ssDAF-12 act 0.2, DAX1 inh-2 -0.1, AHR act 3.1, hcDAF-12 act 7.4*, hgDAF-12 ag 9.6, LXR ag -0.1 and hcDAF12 ag 3.6.
`O=C(O)COc1ccccc1/C=N/NC(=O)CSc1nnc(SCc2ccccc2)s1` gave DAX1 inh-1 0.2, ssDAF-12 act -0.3, DAX1 inh-2 0.7, AHR act 0.5, hcDAF-12 act -1.3 and hgDAF-12 ag 0.2.
`O=S(=O)(c1ccc(F)cc1)N1CCN(CCc2ccccc2)CC1` gave DAX1 inh-1 0.1, ssDAF-12 act -0.9, DAX1 inh-2 -0.5, AHR act -5.5, hcDAF-12 act 6.8*, hgDAF-12 ag -2.6, LXR ag -0.4 and hcDAF12 ag -0.8.
For O=[N+]([O-])c1ccc2ncnc(Nc3ccc4c(c3)OCCO4)c2c1 the results were DAX1 inh-1 0.0, ssDAF-12 act -1.9, DAX1 inh-2 -1.4, AHR act 43.4, hcDAF-12 act -0.6 and hgDAF-12 ag 6.0.
CCOC(=O)C1(C)CCCN1C(=O)c1ccccc1F (stereo not drawn) was read as DAX1 inh-1 0.0, ssDAF-12 act -0.5, hcDAF-12 act 7.1*, hgDAF-12 ag 2.4, LXR ag -0.4 and hcDAF12 ag 0.2.
Screening COCCCNC(=O)c1ccc2sc(C3=C[C@@H](O)[C@@H](O)[C@@H](CO)O3)nc2c1 returned DAX1 inh-1 0.1, ssDAF-12 act -1.0, hcDAF-12 act 0.0 and hgDAF-12 ag 0.9.
COc1cccc(NC(=O)C(Cc2ccccc2)NC(=O)C2CCC(C)CC2)c1 (stereo not drawn) was read as DAX1 inh-1 0.5, ssDAF-12 act -1.0, DAX1 inh-2 -1.9, AHR act 16.8, hcDAF-12 act 8.6*, hgDAF-12 ag 6.4, LXR ag -0.1 and hcDAF12 ag 2.0.

Bioassay records: PubChem BioAssay, The Scripps Research Institute Molecular Screening Center
